From PubChem BioAssay
Shiga inhibitor: blocks Shiga toxin action in Vero cells | Vero cells, Shiga toxin protein synthesis inhibition reporter | inhibition, % at 38.7 µM | 290,000 compounds, 9.2% hits; in the data active = inhibition mostly above about 28%, no sharp cut-off; inactive = mostly below about 43%; note: 0% is about no effect
RE007 growth inh: less growth of the S. pombe RE007 Vpr strain | S. pombe RE007 Vpr strain, BacTiter-Glo ATP luminescence, 24 h | 360,000 compounds, 0.21% hits | Potency, µM (series often up to 92.2 µM), inactives show at the top dose activity change, negative = less growth, hits mostly inhibitors | AID 651644; active = well fitted falling curve with a large enough effect; inconclusive = small, poorly fitted or top-dose-only effect; inactive = no such curve, though single readings can be large or run the other way; note: potency is the fitted concentration of half-maximal effect; % is set by controls: 0 for no effect and ±100 for the full control effect; nearly all actives have a fitted effect of over 50% in size
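Fission yeast strain RE007, carrying one chromosomally integrated HIV-1 vpr copy, was seeded at OD 0.01 in PMG+AL medium with 23 nL pinned compound. After 24 h at 30 °C and 99% humidity, viability was read by BacTiter-Glo luminescence.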
FBPA Giardia inh: blocks Giardia fructose-bisphosphate aldolase activity | A8B2U2 | purified Giardia FBPA | Potency, µM (series often up to 59.6 µM), inactives show top-dose activity, negative = inhibition, hits mostly inhibitors | 290,000 compounds, 0.71% hits | AID 2451; note: potency is the fitted concentration of half-maximal effect; % is set by controls: 0 for no effect and ±100 for the full control effect; nearly all actives have a fitted effect of over 55% in size
Target sequence (A8B2U2 whole entry, looked up): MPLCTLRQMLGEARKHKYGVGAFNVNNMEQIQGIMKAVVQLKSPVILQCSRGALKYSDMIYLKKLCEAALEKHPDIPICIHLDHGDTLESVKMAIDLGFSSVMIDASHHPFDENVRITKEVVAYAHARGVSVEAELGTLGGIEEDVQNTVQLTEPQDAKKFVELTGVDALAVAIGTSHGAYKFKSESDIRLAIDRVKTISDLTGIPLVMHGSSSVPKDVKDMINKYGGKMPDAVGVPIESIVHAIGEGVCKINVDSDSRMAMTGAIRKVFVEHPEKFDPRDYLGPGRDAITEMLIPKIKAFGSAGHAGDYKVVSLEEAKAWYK
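40 nM FBPA preincubated 10 min at RT with compound (up to 57.5 uM final), then substrate plus GAPDH/TPI/NAD/arsenate coupling and diaphorase/resazurin added. Fluorescence read after 20 min at RT, 525/598 nm.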
LmPK inhibitor: blocks Leishmania mexicana pyruvate kinase activity; Q27686; purified LmPK, Kinase-Glo ATP luminescence, 1 h; Potency, µM (doses to about 57.5 µM), for inactives: at the top dose activity change, negative = inhibition, hits mostly inhibitors; 290,000 compounds, 0.37% hits; AID 1721; note: potency is the fitted concentration of half-maximal effect; % is set by controls: 0 for no effect and ±100 for the full control effect
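Pyruvate kinase activity monitored as ATP production (luciferase luminescence). Conditions: 0.1 nM enzyme, 0.5 mM PEP, 0.1 mM ADP, 1 h, RT; normalized against uninhibited and no-enzyme wells.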
Cycloheximide cs: counter-screen for Shiga toxin inhibitors: cycloheximide protein synthesis inhibition; max response, %; 300,000 compounds, 12% hits; cell reporter, cycloheximide protein synthesis inhibition counterscreen; in the data active = max response mostly above about 13%, no sharp cut-off; inactive = mostly below about 14%; note: read at 38.3 µM for the half of the compounds with a filed dose; 0% is about no effect
Tb PYK inh: blocks Trypanosoma brucei pyruvate kinase | Potency, µM (top dose mostly 76.8 µM), inactives show at the top dose activity, negative = inhibition, most hits filed as inhibitors | TbPYK enzyme, Kinase-Glo Plus ATP luminescence, 45 min | 410,000 compounds, 0.12% hits | Q57TT1; note: potency is the fitted concentration of half-maximal effect; % is set by controls: 0 for no effect and ±100 for the full control effect; nearly all actives have a fitted effect of over 50% in size
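ADP (130 uM final) triggers the TbPYK reaction after compound addition; incubation is 45 min at room temperature. Kinase-Glo Plus is then added and luminescence imaged. Normalized data are fitted to concentration-effect curves.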
Starred values were filed as active, the others as inactive; ? = inconclusive; · = no result shown; [ ] = another dose, or the depositor's remark. The sample as a whole holds a higher share of hits than the screen did. Unless noted, calls come from the whole dose curve; as a rule, active = well fitted curve in the direction sought with a large enough effect; inconclusive = small, poorly fitted or top-dose-only effect, or another doubt; inactive = no such curve, though single readings can be large; an effect the other way counts as inactive or inconclusive.

SMILES	Shiga inhibitor	RE007 growth inh	FBPA Giardia inh	LmPK inhibitor	Cycloheximide cs	Tb PYK inh
COc1cccc(C(=O)N/N=C/C(Br)=C/c2ccccc2)c1	114.4*	-3.6%	-12.2%	-1.3%	51.6*	14.5%
O=C(OCC1CC(c2ccccc2Cl)=NO1)c1ccc(Br)cc1 (configuration not stated)	39.9	-14.3%	4.9%	7.4%	19.9*	-1.5%
Cc1cc(C)n(CCc2nc(-c3ccco3)cs2)n1	24.3	-18.6%	?	10.8%	-1.1	-12.7%
CN(C)CCN(C(=O)c1ccc2ccccc2c1)c1nc2cc3c(cc2s1)OCO3	·	1.7%	·	·	·	-0.8%
CCOc1ccc(C2=NC(c3cccs3)=Nc3ccc(CC)cc3N2)cc1OCC	·	·	·	·	·	-10.4%
C/C(=N\NC(=O)c1cc(C)[nH]n1)c1ccc(-c2ccccc2)cc1	55.2*	-21.4%	7.8%	3.6%	8.6	-7.9%
COC(=O)C1CCN(C(=O)c2sc3nc(-c4ccc(F)cc4)cn3c2C)CC1	36.6*	9.9%	-2.6%	0.6%	16.0*	8.1%
Cc1cc(C(=O)Nc2ccccn2)cs1	48.1*	-18.3%	0.0%	14.1µM*	37.4*	-16.5%
CCCc1ccc(C(=O)N2CCN(c3ccccc3OCC)CC2)cc1	-1.0	4.3%	5.1%	4.0%	0.9	-5.0%
CCOc1ccc(/C=C2\CCC(C3CCCC3)C2=O)cc1OC (configuration not stated)	29.9	1.2%	-4.2%	2.4%	7.5	2.8%
Cc1nc2ccc(NC(=O)Cc3cccs3)cc2s1	59.6*	-5.7%	-0.1%	-2.6%	29.4*	-4.7%
CCOc1ccc(/C=C(\C#N)c2nc(-c3cc4ccccc4oc3=O)cs2)c(OCC)c1	·	·	·	·	·	-2.5%
Clc1ccc(CN2CCCCCC2)cc1	8.3	-10.8%	-24.5%	-1.4%	1.3	5.2%
Cc1oc(-c2ccccc2Cl)nc1CS(=O)(=O)CC(=O)NC(C)CCc1ccccc1 (configuration not stated)	·	·	·	·	·	2.4%
Cc1ccc(S(=O)(=O)NCC2CCC(C(=O)NCCc3ccccc3)CC2)cc1 (configuration not stated)	·	·	·	·	·	2.3%[15.4 µM]
Cc1ccccc1C(=O)Nc1ccc(Cl)cn1	115.0*	-6.3%	-2.4%	?	24.2*	0.0%
Cc1cnc(NC(=O)C2(c3ccccc3)CC2)s1	74.0*	-7.3%	0.1%	5.4%	20.0*	-4.9%
Cc1ccccc1C(=O)Nc1ccccn1	56.9*	-6.4%	11.9%	-17.6%	32.0*	-3.8%
O=C(Oc1ccc([N+](=O)[O-])cc1)c1cc(-c2ccccc2)nc2ccccc12	27.6	-7.8%	5.8%	-1.5%	-1.7	3.4%
CSc1nc2ccc(NC(=O)c3ccc(=O)n(C)n3)cc2s1	42.4*	-11.7%	-4.0%	?	19.1*	-1.0%
Cc1snc(SCc2ccc(F)cc2)c1C#N	24.6	0.1%	9.5%	-1.6%	11.2	2.3%
CSc1nc2ccc(NC(=O)c3ccc(F)c(F)c3)cc2s1	40.5*	14.1%	-5.8%	-3.7%	39.4*	-7.1%
COc1ccc(C(=O)Nc2ccc3[nH]ncc3c2)cc1OC	38.0	0.3%	9.6%	1.2%	13.8	4.8%
CCC(C)NC(=O)c1ccccc1NC(=O)C1CCN(S(=O)(=O)Cc2ccccc2)CC1 (configuration not stated)	·	·	·	·	·	-3.0%
CN1[C@@H]2CC(OC(=O)[C@H](CO)c3ccccc3)C[C@@H]1[C@H]1O[C@H]12 (some centres not stated)	·	·	0.8%	·	·	·
O=C(Cn1c(=O)n(Cc2ccco2)c(=O)c2oc3ccccc3c21)Nc1ccc(F)c(Cl)c1	·	·	·	·	·	-4.4%
C=CCSc1cc(C)nc2c(-c3ccccc3)c(C)nn12	12.7	8.1%	4.4%	-0.9%	24.9*	-15.8%
COc1ccccc1CN1CC[C@@]2(CCCN(S(=O)(=O)c3ccccc3)C2)C1	·	·	0.0%	·	·	0.0%
COc1ccc(OC/C(O)=C(\C#N)c2nc3ccccc3[nH]2)cc1	1.4	-0.4%	-20.8%	1.3%	0.9	3.3%
Cc1ccc(NC(=O)c2ccc(Cl)cc2Cl)cc1O	94.4*	-15.2%	-4.3%	-4.1%	38.5*	28.9%
